Assay outcomes deposited in PubChem by National Center for Advancing Translational Sciences (NCATS).
TDP1 cell CPT = qHTS for Inhibitors of human tyrosyl-DNA phosphodiesterase 1 (TDP1): qHTS in cells in presence of CPT; chicken DT40 Tdp1-/-;hTDP1 cells + 20 nM CPT, ATP luminescence, 48 h; Potency, µM (series often up to 46.2 µM), for inactives: top-dose activity change, negative = growth inhibition, usual class: inhibitors; actives 12% (n = 420,000); AID 686979, 2013; further: potency means the concentration at half of the fitted maximal effect; nearly all actives have a fitted effect of over 55% in size
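Cell growth measured by CellTiter-Glo luminescence after a minimum 48 h, 37 C compound exposure with 20 nM CPT in Tdp1-knockout DT40 cells stably expressing hTDP1, seeded 400/well; qHTS titration format.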
HT1080NT lethal = qHTS for induction of synthetic lethality in tumor cells producing 2HG: qHTS for the HT-1080-NT fibrosarcoma cell line | HT-1080-NT fibrosarcoma viability, CellTiter-Glo ATP luminescence, 48 h | Potency, µM (top dose mostly 46.1 µM), inactives show at the highest dose activity, negative = less viability, hits mostly cytotoxic | actives 1.6% (n = 360,000) | AID 686970, 2013;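 further: NT is the 2HG producing partner of a matched IDH1 knockdown line; potency means the concentration at half of the fitted maximal effect; 0% = DMSO-treated cells and -100% = media-only wells without cells; nearly all actives have a fitted effect of over 55% in size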
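Fibrosarcoma NT cells, 750 per well in 5% FBS RPMI, were exposed to compound for 48 hours. Viability: CellTiter-Glo luminescence.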
DT40 TDP1 no CPT = qHTS for Inhibitors of human tyrosyl-DNA phosphodiesterase 1 (TDP1): qHTS in cells in absence of CPT; AID 686978, 2013; actives 15% (n = 420,000); DT40 Tdp1-/- hTDP1 cells, no CPT, ATP luminescence, 48 h; Potency, µM (doses to about 46.2 µM), for inactives: at the highest dose activity change, negative = growth inhibition, actives largely listed as inhibitors; further: potency means the concentration at half of the fitted maximal effect; nearly all actives have a fitted effect of over 55% in size
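Camptothecin absent (DMSO only). Human TDP1-complemented DT40 knockout cells, 400 cells/well, 37 °C for minimum 48 hr; ATP measured via CellTiter-Glo, 30 min dark incubation, luminescence.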
IL-1B inflam inh = qHTS for Inhibitors of Inflammasome Signaling: IL-1-beta AlphaLISA Primary Screen; THP-1 LPS/ATP IL-1B secretion, AlphaLISA, 16 h; hits give low values; activity change, % at 57.5 µM; actives 4.7% (n = 360,000); AID 743279, 2014; in the data active means activity change below about -50%; inconclusive means mostly about -30% to -49%
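Secreted IL-1B measured by AlphaLISA bead assay after 16 h compound exposure of THP-1 cells; compounds (final up to 57.5 uM) added 1 h before LPS (250 ng/mL) and ATP (1.25 mM) stimulation; lower signal means less secretion.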
HT1080 IDH1KD tx = qHTS for induction of synthetic lethality in tumor cells producing 2HG: qHTS for the HT-1080-IDH1KD cell line | HT-1080 IDH1 knockdown viability, ATP luminescence, 48 h | Potency, µM (highest dose often 46.1 µM), for the others: top-dose activity, negative = toxicity, most hits filed as cytotoxic | actives 2% (n = 360,000) | AID 686971, 2013;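 further: potency means the concentration at half of the fitted maximal effect; 0% = DMSO wells and -100% = cell-free medium wells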
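IDH1KD HT-1080 cells, 750/well, RPMI + 5% FBS; compound pinned after 2 h settling; 48 h, 37 °C; CellTiter-Glo luminescence; % activity normalised to DMSO and no-cell wells; curves fitted, classed by r2 and efficacy.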
The depositor's hits bear a star; ? = inconclusive; nt = no result shown; [ ] = dose if it differs, or a comment. The list is not random: actives were taken first. Their share in the collection is about 19%. Unless noted, the call rests on the fitted dose curve; in most records, active means well fitted curve in the direction sought with a large enough effect; inconclusive means small, poorly fitted or top-dose-only effect, or another doubt; inactive means no such curve, though single readings can be large; an effect the other way counts as inactive or inconclusive. Unless noted, on the % scale 0 is the no-effect control and ±100 the full control effect.

SMILES	TDP1 cell CPT	HT1080NT lethal	DT40 TDP1 no CPT	IL-1B inflam inh	HT1080 IDH1KD tx
CC(C)c1nc2ccc(C(=O)NCc3ccccc3Br)cc2o1	?	nt	16.4µM*	nt	nt
CCc1ccccc1OCCCN1CCCC1	1.3%	-14.2%	-3.7%	16.3	-9.1%
CCOC(=O)C1CCCN(C(=O)c2c(-c3ccccc3)noc2C)CC1 (stereo not drawn)	?	21.5%	-16.0%	6.4	1.6%
Nc1[nH]c(C(=O)c2ccccc2)c(-c2ccc(Cl)cc2Cl)c1C(=O)c1ccc(Br)cc1	0.4%	12.0%	-6.4%	0.0	0.8%
CN(C)c1ccc(-c2ccnc3c2CC(C)(C(=O)Nc2ccccc2)O3)cc1 (stereo not drawn)	3.0%	7.0%	-22.3%	-0.2	17.3%
CN(C)c1ccc(/C=C/c2ccnc3ccccc23)cc1	?	nt	15.8µM*	nt	nt
COc1ccc(Br)cc1C1NC(c2ccc3c(c2)OCO3)=CC(c2ccccc2O)N1 (stereo not drawn)	?	nt	10µM*	nt	nt
CCOc1ccc(NC(=O)CSc2nc3ccsc3c(=O)n2CC)cc1	-22.3%	nt	-19.8%	nt	nt
CCC(=O)N(C)C[C@@H]1Oc2cc(Br)ccc2S(=O)(=O)N([C@@H](C)CO)C[C@@H]1C	3.0%	2.8%	-3.9%	-0.8	1.6%
O=C(CCSc1nc(-c2ccco2)cc(C(F)(F)F)n1)N1CCN(c2ccccn2)CC1	?	2.7%	16.4µM*	?	-4.0%
CCCCNC(=O)C1(C)CCN1Cc1cc(C)ccc1C (stereo not drawn)	23.1µM*	2.4%	?	-0.3	17.3%
COc1ccc(COC(=O)C2=C(C)NC(=O)NC2c2ccc(F)cc2)cc1 (stereo not drawn)	?	-27.1%	?	-52.4*	-17.9%
COc1ccc(-c2cnc(-c3cccnc3)o2)cc1	-7.2%[9.04 µM]	nt	-7.7%[9.04 µM]	nt	nt
COc1ccc(S(=O)(=O)N2CCC(c3nc4ccccc4[nH]3)CC2)cc1	?	-14.4%	10.3µM*	-16.3	-19.6%
N=c1c(C(=O)NCCN2CCOCC2)cc2c(=O)n3ccccc3nc2n1CCc1ccccc1	?	20.6%	23.1µM*	2.3	12.1%
COc1ccc(C(=O)NCC(c2ccccc2)N2CCCC2)cc1S(=O)(=O)N1CCOCC1 (stereo not drawn)	-3.3%	-0.7%[9.24 µM]	9.2%	-13.3	8.6%
Cc1ccc(-n2nnnc2SCC(=O)NC2CC2)cc1C	-25.8%	-1.6%	-1.6%	6.4	-4.1%
Cc1ccc(C2NC(c3ccc4c(c3)OCO4)=CC(c3cc(Br)ccc3O)N2)cc1 (stereo not drawn)	7.94µM*	nt	4.47µM*	nt	nt
CC(=O)/C(=C/c1ccccc1)C(=O)Nc1ccccc1C	?	?	4.61µM*	-104.3*	?
CC(C)C[C@H]1CN=C(N(C)C)N1CCc1cccc(F)c1	-28.3%	0.0%	-28.8%	-15.3	-1.8%
COc1ccccc1N1CCN(C(=O)CSc2ncccc2-c2nc3ccccc3[nH]2)CC1	14.6µM*	-20.9%	?	0.0	-27.8%
C/C(=N\NC(=S)NCCc1ccccc1)c1ccc(O)cc1O	?	?	?	16.9	?
COCCNC(=O)c1c(CS(=O)(=O)c2ccccc2)noc1C(=O)NCc1ccccc1	3.7%	?	-14.7%	-1.4	-18.8%
CSc1cc(SC)ncn1	8.8%	6.5%	5.8%	27.5	16.8%
CCOC(=O)C1=C(CS(=O)(=O)c2ccc(Br)cc2)NC(=O)NC1c1ccccc1 (stereo not drawn)	20.6µM*	nt	?	nt	nt
SMILES	TDP1 cell CPT	HT1080NT lethal	DT40 TDP1 no CPT	IL-1B inflam inh	HT1080 IDH1KD tx
NC(=S)N/N=C/c1ccc(C23CC4CC(CC(C4)C2)C3)cc1	9.2µM*	?	3.66µM*	16.2	?
CCOC(=O)c1c(C)oc2ncnc(NCCCN3CCN(c4cc(C)ccc4C)CC3)c12	7.31µM*	nt	4.61µM*	nt	nt
CC1(C)CC(=O)C2=C(C1)OC(N)=C(C#N)C2Cc1ccccc1 (stereo not drawn)	-3.9%	12.9%	-4.4%	-1.9	4.6%
Cc1cccc(-c2nnn3c2nc(NCc2ccc4c(c2)OCO4)c2ccccc23)c1	23.1µM*	nt	?	nt	nt
CCCCN(C)C(=O)C1CCC(CNS(=O)(=O)c2ccc3c(c2)CC(C)N3C(C)=O)CC1 (stereo not drawn)	13µM*	-5.3%	16.4µM*	16.7	7.5%
CCc1sc(C(=O)Nc2ccccc2N2CCOCC2)cc1C	23.1µM*	11.0%	?	-12.6	15.5%
O=C(C1CCCN(S(=O)(=O)c2ccccc2)C1)N1CCCCC1 (stereo not drawn)	-22.1%	8.3%	-7.3%	42.7	1.9%
N#Cc1c(-c2ccc(Cl)cc2)n(O)c2ccccc12	3.26µM*	10.3µM*	3.26µM*	-54.3*	14.6µM*
O=C(CN1C(=O)S/C(=C\c2ccccc2)C1=O)NCCCn1ccnc1	?	1.8%	-2.0%	-3.1	1.7%
O=C(Nc1ccccc1)N(Cc1c[nH]c2ccccc12)C1CCCCCC1	11.6µM*	nt	18.4µM*	nt	nt
CS(=O)(=O)N(CC(=O)NC1CC1)C1CCCCC1	-7.6%	4.5%	1.7%	7.8	8.5%
CN(Cc1ccccc1F)c1nc(-c2cccnc2)nc2ccccc12	20.6µM*	-7.2%	?	-76.4*	-6.2%
Cc1nc2ccccn2c(=O)c1NC(=O)c1ccccc1Cl	-7.6%	nt	-16.5%	nt	nt
OC1(c2ccc(Cl)c(C(F)(F)F)c2)CCN(CCCC(c2ccc(F)cc2)c2ccc(F)cc2)CC1	2.66µM*	nt	2.99µM*	nt	nt
COc1ccc(CNC(=O)c2cccc(S(=O)(=O)N3CCCCC3)c2)cc1OC	13µM*	-13.7%	?	-14.1	-16.0%
